# Test results taken from publication PMC12820563, “FoxP3 forms a head-to-head dimer in vivo and stabilizes its multimerization on adjacent microsatellites”.
# In all, about 16,000 sequences were measured (“rpm ratio (pull-down/input)”: median about 0.94, highest 2% from about 1.7 on). The entries come from a sample that favours the highest values as a whole.
# Molecular target: T1, MBP-FoxP1dN (Mus musculus, UniProt P58462 326-579)
# T1 sequence: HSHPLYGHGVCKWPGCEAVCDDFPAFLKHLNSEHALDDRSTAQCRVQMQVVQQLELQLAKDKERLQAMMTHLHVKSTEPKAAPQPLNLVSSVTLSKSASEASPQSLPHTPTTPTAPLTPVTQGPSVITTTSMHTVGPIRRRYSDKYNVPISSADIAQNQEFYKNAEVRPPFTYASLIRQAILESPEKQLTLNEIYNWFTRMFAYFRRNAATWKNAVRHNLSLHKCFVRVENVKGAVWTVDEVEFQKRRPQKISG
# Assay: PD-seq (MBP pull-down with sequencing); 20 mM Tris-HCl pH 7.5, 100 mM NaCl, 1.5 mM MgCl2, 0.4 uM protein, 0.1 uM dsDNA library, 30 min, room temperature, amylose pull-down; high values mean tight binding
# Conditions: protein: recombinant; tags: His6-MBP; chain copies: 2; dsDNA, one strand shown
# Procedure, shortened: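 A degenerate double-stranded DNA library, filled in with Klenow, was added at 0.1 µM to 0.4 µM His6-MBP-tagged mouse FoxP3 or FoxP1 fragment lacking the N-terminus, expressed in E. coli. Incubation lasted 30 min at room temperature in Tris pH 7.5 buffer with NaCl and MgCl2, after which complexes were collected on amylose resin, washed three times, digested with proteinase K to free the DNA, barcoded by PCR and sequenced by Illumina. Binding is the pooled-replicate reads-per-million enrichment of pull-down over input.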
row,Sequence,binding signal
1,GATGATTGTTCTCCCAGCTGATGAATTTCGTGTTTCGAGTAAACAAATTTTCCTAATCTTTCTGTTCAAGCGCCATCTAC,1.02 RPM ratio (pull-down/input)
2,GATGATTGTTCTCCCAGCTGATGAATTAAGTTGATCGAGTAAACAAATTTTCCTAATCTTTCTGTTCAAGCGCCATCTAC,1.17 RPM ratio (pull-down/input)
3,GATGATTGTTCTCCCAGCTGATGAATTTTTATTTTCGAGTAAACAAATTTTCCTAATCTTTCTGTTCAAGCGCCATCTAC,2.75 RPM ratio (pull-down/input)
4,GATGATTGTTCTCCCAGCTGATGAATTGCAATCATCGAGTAAACAAATTTTCCTAATCTTTCTGTTCAAGCGCCATCTAC,1.48 RPM ratio (pull-down/input)
5,GATGATTGTTCTCCCAGCTGATGAATTTTCCCTCTCGAGTAAACAAATTTTCCTAATCTTTCTGTTCAAGCGCCATCTAC,0.877 RPM ratio (pull-down/input)
6,GATGATTGTTCTCCCAGCTGATGAATTGTATTATTCGAGTAAACAAATTTTCCTAATCTTTCTGTTCAAGCGCCATCTAC,1.67 RPM ratio (pull-down/input)
7,GATGATTGTTCTCCCAGCTGATGAATTTAATATGTCGAGTAAACAAATTTTCCTAATCTTTCTGTTCAAGCGCCATCTAC,0.979 RPM ratio (pull-down/input)
8,GATGATTGTTCTCCCAGCTGATGAATTTTGTCTCTCGAGTAAACAAATTTTCCTAATCTTTCTGTTCAAGCGCCATCTAC,0.968 RPM ratio (pull-down/input)
9,GATGATTGTTCTCCCAGCTGATGAATTTACAACATCGAGTAAACAAATTTTCCTAATCTTTCTGTTCAAGCGCCATCTAC,1.67 RPM ratio (pull-down/input)
10,GATGATTGTTCTCCCAGCTGATGAATTATCGTCGTCGAGTAAACAAATTTTCCTAATCTTTCTGTTCAAGCGCCATCTAC,0.884 RPM ratio (pull-down/input)
11,GATGATTGTTCTCCCAGCTGATGAATTGCATCTTTCGAGTAAACAAATTTTCCTAATCTTTCTGTTCAAGCGCCATCTAC,1.83 RPM ratio (pull-down/input)
12,GATGATTGTTCTCCCAGCTGATGAATTGTATTCTTCGAGTAAACAAATTTTCCTAATCTTTCTGTTCAAGCGCCATCTAC,1.26 RPM ratio (pull-down/input)
13,GATGATTGTTCTCCCAGCTGATGAATTCGTGTGTTCGAGTAAACAAATTTTCCTAATCTTTCTGTTCAAGCGCCATCTAC,1.22 RPM ratio (pull-down/input)
14,GATGATTGTTCTCCCAGCTGATGAATTCATCAGCTCGAGTAAACAAATTTTCCTAATCTTTCTGTTCAAGCGCCATCTAC,0.818 RPM ratio (pull-down/input)
15,GATGATTGTTCTCCCAGCTGATGAATTAACGAAGTCGAGTAAACAAATTTTCCTAATCTTTCTGTTCAAGCGCCATCTAC,0.89 RPM ratio (pull-down/input)
16,GATGATTGTTCTCCCAGCTGATGAATTCTTGTTTTCGAGTAAACAAATTTTCCTAATCTTTCTGTTCAAGCGCCATCTAC,2.77 RPM ratio (pull-down/input)
17,GATGATTGTTCTCCCAGCTGATGAATTATTACTGTCGAGTAAACAAATTTTCCTAATCTTTCTGTTCAAGCGCCATCTAC,1.17 RPM ratio (pull-down/input)

row,Sequence,binding signal
1,GATGATTGTTCTCCCAGCTGATGAATTCCTATTTTCGAGTAAACAAATTTTCCTAATCTTTCTGTTCAAGCGCCATCTAC,1.86 RPM ratio (pull-down/input)
2,GATGATTGTTCTCCCAGCTGATGAATTTCTGCATTCGAGTAAACAAATTTTCCTAATCTTTCTGTTCAAGCGCCATCTAC,1.35 RPM ratio (pull-down/input)
3,GATGATTGTTCTCCCAGCTGATGAATTCCTGTATTCGAGTAAACAAATTTTCCTAATCTTTCTGTTCAAGCGCCATCTAC,1.3 RPM ratio (pull-down/input)
4,GATGATTGTTCTCCCAGCTGATGAATTGTTTGTTTCGAGTAAACAAATTTTCCTAATCTTTCTGTTCAAGCGCCATCTAC,2.72 RPM ratio (pull-down/input)
5,GATGATTGTTCTCCCAGCTGATGAATTAGCCGTTTCGAGTAAACAAATTTTCCTAATCTTTCTGTTCAAGCGCCATCTAC,0.852 RPM ratio (pull-down/input)
6,GATGATTGTTCTCCCAGCTGATGAATTTGATGTGTCGAGTAAACAAATTTTCCTAATCTTTCTGTTCAAGCGCCATCTAC,1.16 RPM ratio (pull-down/input)
7,GATGATTGTTCTCCCAGCTGATGAATTAACAGTTTCGAGTAAACAAATTTTCCTAATCTTTCTGTTCAAGCGCCATCTAC,1.09 RPM ratio (pull-down/input)
8,GATGATTGTTCTCCCAGCTGATGAATTTGATGACTCGAGTAAACAAATTTTCCTAATCTTTCTGTTCAAGCGCCATCTAC,0.974 RPM ratio (pull-down/input)
9,GATGATTGTTCTCCCAGCTGATGAATTTGTATTCTCGAGTAAACAAATTTTCCTAATCTTTCTGTTCAAGCGCCATCTAC,1.44 RPM ratio (pull-down/input)
10,GATGATTGTTCTCCCAGCTGATGAATTGATCTGATCGAGTAAACAAATTTTCCTAATCTTTCTGTTCAAGCGCCATCTAC,0.968 RPM ratio (pull-down/input)
11,GATGATTGTTCTCCCAGCTGATGAATTGGGTGCTTCGAGTAAACAAATTTTCCTAATCTTTCTGTTCAAGCGCCATCTAC,0.861 RPM ratio (pull-down/input)
12,GATGATTGTTCTCCCAGCTGATGAATTAATAATATCGAGTAAACAAATTTTCCTAATCTTTCTGTTCAAGCGCCATCTAC,1.51 RPM ratio (pull-down/input)
13,GATGATTGTTCTCCCAGCTGATGAATTCAGGGCTTCGAGTAAACAAATTTTCCTAATCTTTCTGTTCAAGCGCCATCTAC,0.881 RPM ratio (pull-down/input)
14,GATGATTGTTCTCCCAGCTGATGAATTACCGCGCTCGAGTAAACAAATTTTCCTAATCTTTCTGTTCAAGCGCCATCTAC,0.948 RPM ratio (pull-down/input)
15,GATGATTGTTCTCCCAGCTGATGAATTGTATATCTCGAGTAAACAAATTTTCCTAATCTTTCTGTTCAAGCGCCATCTAC,1.36 RPM ratio (pull-down/input)
16,GATGATTGTTCTCCCAGCTGATGAATTAAACAACTCGAGTAAACAAATTTTCCTAATCTTTCTGTTCAAGCGCCATCTAC,1.84 RPM ratio (pull-down/input)
17,GATGATTGTTCTCCCAGCTGATGAATTAGGCTTGTCGAGTAAACAAATTTTCCTAATCTTTCTGTTCAAGCGCCATCTAC,0.93 RPM ratio (pull-down/input)
